Hits are enriched below; roughly 2.7% of the tested compounds scored in any of these assays.
PAFAH1B2 inh – blocks human PAF acetylhydrolase 1b catalytic subunit 2; recombinant PAFAH1B2, FP-rhodamine activity probe, fluorescence polarization; hit rate 1.2% among 340,000; P68402; inhibition, % at 3.39 µM;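 active = inhibition above the mean of all tested compounds plus 3 SD, cut at about 24% in these data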
PAFAH2 FP inh – PAFAH2 (human) inhibition | inhibition, % at 3.39 µM | hit rate 0.99% among 340,000 | AID 492956 | recombinant PAFAH2, FP-rhodamine activity probe, fluorescence polarization | Q99487;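 active = inhibition above the mean over all tested compounds plus 3 SD, cut at about 30% in these data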;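 note: inhibitors block probe labeling of enzyme so polarization drops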
PAFAH1B3 inh – blocks human PAF acetylhydrolase 1B catalytic subunit 3; recombinant PAFAH1B3, FP-rhodamine probe, fluorescence polarization; inhibition, % at 3.39 µM; hit rate 0.28% among 340,000;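 active = inhibition above the screen-wide average of all tested compounds plus 3 SD, cut at about 25% in these data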
Target sequence (Q15102 whole entry, looked up): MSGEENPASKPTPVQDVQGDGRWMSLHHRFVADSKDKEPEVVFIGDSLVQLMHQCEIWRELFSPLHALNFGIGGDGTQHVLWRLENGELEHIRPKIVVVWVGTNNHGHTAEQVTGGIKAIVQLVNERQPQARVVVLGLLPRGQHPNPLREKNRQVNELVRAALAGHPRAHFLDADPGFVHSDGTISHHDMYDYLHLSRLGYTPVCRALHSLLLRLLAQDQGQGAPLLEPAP
pPAFAH inh – pPAFAH (human) enzyme inhibition; recombinant pPAFAH, FP-rhodamine probe fluorescence polarization; inhibition, % at 3.39 µM; hit rate 1.5% among 330,000;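 active = inhibition above the mean inhibition across the screen plus 3 SD, cut at about 25% in these data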;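 note: inhibitors block binding of the rhodamine activity-based probe so polarization drops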
Target sequence (Q13093 whole entry, looked up): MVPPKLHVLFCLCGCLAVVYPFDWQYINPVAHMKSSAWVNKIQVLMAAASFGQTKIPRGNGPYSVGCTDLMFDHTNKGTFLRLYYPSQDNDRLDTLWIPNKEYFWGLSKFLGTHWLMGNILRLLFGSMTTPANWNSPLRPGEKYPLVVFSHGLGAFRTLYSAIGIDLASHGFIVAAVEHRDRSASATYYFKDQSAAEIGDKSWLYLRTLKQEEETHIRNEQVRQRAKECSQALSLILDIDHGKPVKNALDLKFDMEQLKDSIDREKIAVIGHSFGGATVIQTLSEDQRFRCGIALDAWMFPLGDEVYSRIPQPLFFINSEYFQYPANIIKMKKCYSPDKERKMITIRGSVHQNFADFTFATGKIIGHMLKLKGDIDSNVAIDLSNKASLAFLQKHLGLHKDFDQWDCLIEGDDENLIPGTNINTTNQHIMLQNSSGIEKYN
TCR-CD3 inh – inhibitors of human TCR-CD3 interaction; inhibition, % at 9.4 µM; hit rate 0.37% among 360,000; TAMRA-labeled TCR probe fluorescence, biochemical; in the data active = inhibition above about 19%;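 note: recombinant mutant TCR 2C K166C tagged with TAMRA read by polarization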
PAFAH2 FP conf – PAFAH2 (human) inhibition, confirmed. shares compounds with PAFAH2 FP inh. recombinant PAFAH2, FP-rhodamine activity probe, fluorescence polarization. inhibition, % at 3.39 µM. hit rate 65% among 2,300. AID 493030;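 active = mean inhibition over three repeats above a set limit taken from the earlier primary screen, cut at about 30% in these data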;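 note: inhibitor blocks binding of rhodamine activity probe so polarization falls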
Each line names hits and unclear results; the compound was inactive in the other large screens (follow-up assays come after a bar, where shown).

Cc1ccc(C2CC(=O)N3CN(c4ccc(Br)cc4)CSC3=C2C#N)o1 (stereo unspecified)	PAFAH2 FP inh 31.9, pPAFAH inh 56.3 | PAFAH2 FP conf inactive
O=C(COC(=O)c1ccc(Br)cc1)NCc1ccccc1	PAFAH2 FP inh 31.3 | PAFAH2 FP conf inactive
N#CCC(=O)Nc1ccc(C(=O)OCC(=O)NCCCc2ccccc2)cc1	PAFAH2 FP inh 38.0 | PAFAH2 FP conf 30.0
COc1ccc(/C(N)=N/OC(=O)Cc2ccc(C)cc2)cc1	none
COc1cc(OC)cc(C(=O)NC(C(=O)Nc2ccc(N3CCOCC3)cc2)C(C)C)c1 (stereo unspecified)	none (no result: pPAFAH inh)
N#Cc1ccc(OCCCN2CCC(C(O)(C3=CCCC3)c3ccccc3)CC2)cc1 (stereo unspecified)	none (no result: PAFAH1B2 inh, PAFAH2 FP inh, PAFAH1B3 inh, pPAFAH inh)
Cc1ccc(NC(=O)COC(=O)c2cccc(N3C(=O)c4ccccc4C3=O)c2)cc1	PAFAH2 FP inh 38 | PAFAH2 FP conf inactive
COc1ccc(NS(=O)(=O)c2cccc(C(=O)N3CCC3)c2)cc1	none
CN1C=Nc2c(ncn2C2CCC(CO)O2)C1O (stereo unspecified)	none (no result: PAFAH1B2 inh, PAFAH2 FP inh, PAFAH1B3 inh, pPAFAH inh)
CCCCCCOC(=O)c1ccc(N)cc1	PAFAH2 FP inh 68 | PAFAH2 FP conf 61
COc1cccc(C(=O)COC(=O)c2ccc(NC(C)=O)cc2)c1	PAFAH2 FP inh 37 | PAFAH2 FP conf 32
O=C(NC1CC1)C1=C[C@H](c2coc3ccccc3c2=O)C[C@H](OCc2ccc(CO)cc2)O1	none
COc1ccccc1NC(=O)CC1Nc2ccccc2NC1=O (stereo unspecified)	PAFAH2 FP inh 86 | PAFAH2 FP conf inactive
Cc1nn(C2CCS(=O)(=O)C2)c(Cl)c1/C=C/C(=O)OCC(=O)Nc1ccc2c(c1)OCO2 (stereo unspecified)	PAFAH2 FP inh 83 | PAFAH2 FP conf 80
Nc1nnc(CC(=O)N/N=C/c2ccc([N+](=O)[O-])cc2)s1	none
CS(=O)(=O)c1ccc(Cl)c(NC(=O)CNC(=O)c2ccc3c(c2)OCO3)c1	none
NC1=NC(=O)C(CC(=O)Nc2ccc3c(c2)OCO3)S1 (stereo unspecified)	none
Cc1ccc(-c2noc(CSc3nnc(CCc4ccccc4)n3-c3ccccc3)n2)cc1	none
O=c1oc(-c2ccco2)nc2sc3c(c12)CCCC3	PAFAH2 FP inh 72 | PAFAH2 FP conf 63
CC(C)(C)c1ccc(OCc2ccc(C(=O)NN)o2)cc1	none
Cc1cccc(C)c1NC(=O)COC(=O)c1cccc2c1C(=O)c1ccccc1C2=O	none
CCCCCNC(=O)C(CCc1ccccc1)n1c(=O)c(-c2ccccc2)nc2ccccc21 (stereo unspecified)	none (no result: PAFAH1B2 inh, PAFAH2 FP inh, PAFAH1B3 inh, pPAFAH inh)
COc1ccc(Br)c(C(=O)OCC(=O)NC2CCCCCCC2)c1	none (no result: PAFAH1B2 inh, PAFAH2 FP inh, PAFAH1B3 inh, pPAFAH inh)
O=C(CCC(=O)N/N=C/c1ccc(Br)s1)NCc1ccccc1	none
CCOC(=O)c1ccc(N(CC2CO2)S(=O)(=O)c2ccc(C)cc2)cc1 (stereo unspecified)	none (no result: pPAFAH inh)
COc1ccc(/C=C/C(=O)OCC(=O)Nc2ccc(OC)c(S(=O)(=O)N3CCCCC3)c2)cc1	none
CCOC(=O)C1CCCN(S(=O)(=O)c2ccc3c4c2CC(=O)N4CC(C)S3)C1 (stereo unspecified)	PAFAH2 FP inh 34.7 | PAFAH2 FP conf inactive
COc1ccc(/C=C/C(=O)OCC(=O)N2CCCCCC2)cc1OC	PAFAH2 FP inh 32.9 | PAFAH2 FP conf inactive
COC(=O)[C@]12C[C@H](CC(=O)NCC34CC5CC(CC(C5)C3)C4)C(=O)N(Cc3ccccc3)C1=C[C@H](C(C)(C)C)O[C@@H]2C	none (no result: PAFAH1B2 inh, PAFAH2 FP inh, PAFAH1B3 inh, pPAFAH inh)
Cc1ccc(C(=O)OCC(=O)Nc2ccccc2C(F)(F)F)cc1S(=O)(=O)N1CCOCC1	PAFAH2 FP inh 63 | PAFAH2 FP conf 57
Cc1cc(C(=O)OCC(=O)Nc2ccccc2C#N)c(C)o1	PAFAH2 FP inh 43 (no result: pPAFAH inh) | PAFAH2 FP conf 32
CCOC(=O)C1=C(CN2CCN(C(=O)c3ccco3)CC2)NC(=O)NC1c1ccc(F)cc1 (stereo unspecified)	none
OC(c1ccccc1)(c1ccccc1)C1CCN(CCCOc2ccc(-c3ccc(F)cc3F)cc2)CC1	none (no result: PAFAH1B2 inh, PAFAH2 FP inh, PAFAH1B3 inh, pPAFAH inh)
O=C(c1ccc(S(=O)(=O)Nc2ccccc2F)cc1)N1CCN(c2ccccn2)CC1	none
NC(=O)c1ncn([C@@H]2O[C@H](C(=O)N[C@H](Cc3c[nH]c4ccccc34)C(=O)N3CCN(C(=O)N4CCCCC4)CC3)[C@@H](O)[C@H]2O)n1	none (no result: PAFAH1B2 inh, PAFAH2 FP inh, PAFAH1B3 inh, pPAFAH inh)
Cc1ccc(N2CC(C(=O)Nc3c4c(nn3C(C)(C)C)CS(=O)(=O)C4)CC2=O)cc1C (stereo unspecified)	PAFAH2 FP inh 158 | PAFAH2 FP conf inactive
Nc1cc(C(=O)OCC(=O)NCCC2=CCCCC2)ccc1Cl	PAFAH2 FP inh 52 | PAFAH2 FP conf 38
Cc1cc(-c2nc3ccccc3c(=O)o2)ccc1[N+](=O)[O-]	PAFAH2 FP inh 70 | PAFAH2 FP conf 70
CC1(C)CC(=O)c2cc3c(nc2C1)CC(C)(C)CC3=O	PAFAH2 FP inh 50 | PAFAH2 FP conf 34
C[C@@H]1CN([C@@H](C)CO)C(=O)c2cc(NC(=O)CCN3CCOCC3)ccc2O[C@@H]1CN(C)C(=O)Nc1ccccc1	none
CCOc1ccc(NC(=O)COC(=O)c2n[nH]c3ccccc23)cc1	PAFAH2 FP inh 62 | PAFAH2 FP conf 37
COc1ccc(N2CC(C)(C)[C@H](CC(=O)Nc3ccccc3)C2=O)cc1	none (no result: PAFAH1B2 inh, PAFAH2 FP inh, PAFAH1B3 inh, pPAFAH inh)
C#CCN(C[C@H]1[C@H](OC(=O)Nc2cccs2)[C@H](OC(=O)Nc2cccs2)CN(C(=O)OC(C)C)N1C(=O)OC(C)C)S(=O)(=O)c1ccc(C)cc1	none (no result: PAFAH1B2 inh, PAFAH2 FP inh, PAFAH1B3 inh, pPAFAH inh)
CC(C)=CC(=O)OCC(=O)Nc1cc(C)cc(C)c1	PAFAH2 FP inh 81 | PAFAH2 FP conf 85
CCOc1ccccc1C(=O)OCC(=O)Nc1cccc(S(=O)(=O)N2CCCC2)c1	PAFAH2 FP inh 73 | PAFAH2 FP conf 52
CCCc1cc(=O)oc2c3c(cc(OCC(=O)N[C@@H](CSC)C(=O)O)c12)OC(C)(C)CC3	PAFAH2 FP inh 34 (no result: pPAFAH inh) | PAFAH2 FP conf inactive
CC1CCN(C(=O)COC(=O)c2cccs2)CC1	PAFAH2 FP inh 35 | PAFAH2 FP conf inactive
COc1cc(/C=C/C(=O)OCC(=O)Nc2ccc3c(c2)OCCO3)ccc1O	PAFAH2 FP inh 75 | PAFAH2 FP conf 80
CCCCNS(=O)(=O)c1ccc(NC(=O)c2c(-c3ccccc3Cl)noc2C)cc1	none (no result: TCR-CD3 inh)
COc1ccc(CN2CCN(C(=O)CCC(=O)c3ccc(C)s3)CC2)cc1OC	none
Cc1ccc(S(=O)(=O)N2CCOCC2)cc1NC(=O)COC(=O)c1ccc(Br)cc1	PAFAH2 FP inh 42 | PAFAH2 FP conf 31
CC(C)n1nc(C(=O)Nc2nnc(SCc3c(Cl)cccc3Cl)s2)c2ccccc2c1=O	PAFAH2 FP inh 40 | PAFAH2 FP conf 66
O=C(O)c1cccc(-c2nnn(Cc3ccccc3)n2)c1	none
O=C(COC(=O)C1C2CC3OC(=O)C1C3C2)Nc1cccc(C(F)(F)F)c1 (stereo unspecified)	PAFAH2 FP inh 71 | PAFAH2 FP conf 78
COc1ccc(C(=O)OCCN=C2NS(=O)(=O)c3ccccc32)cc1OC	PAFAH2 FP inh 42.6 | PAFAH2 FP conf inactive
CN(C(=O)COC(=O)c1ccc(Cl)s1)C1(C#N)CCCCC1	PAFAH2 FP inh 30 (no result: pPAFAH inh) | PAFAH2 FP conf inactive
Cc1ccc(S(=O)(=O)NNC(=O)c2ccccc2O)cc1	none
N#CCCn1cc(C(=O)CN2C(=O)NC3(CCc4ccccc43)C2=O)c2ccccc21 (stereo unspecified)	none (no result: PAFAH1B2 inh, PAFAH2 FP inh, PAFAH1B3 inh, pPAFAH inh)
COc1ccc(OC)c(S(=O)(=O)NCC2CCN(C(=O)C(=O)c3cccs3)CC2)c1	none (no result: PAFAH1B2 inh, PAFAH2 FP inh, PAFAH1B3 inh, pPAFAH inh)
CC1(C(=O)NS(=O)(=O)c2ccccc2Cl)CCN1C(=O)CC1CC1 (stereo unspecified)	none (no result: PAFAH1B2 inh, PAFAH2 FP inh, PAFAH1B3 inh, pPAFAH inh)
O=C1CC(c2ccccc2)Oc2cc(O)cc(O)c21 (stereo unspecified)	none
